Inconclusive results are not listed. Calls of active or inactive are those of the source. Unless noted, the call rests on the fitted dose curve; in most records, active means well fitted curve in the direction sought with a large enough effect in the repeat runs; inconclusive means weak or mixed curves; inactive means flat fitted curve, though single readings scatter.
Assays:
[1] = qHTS assay to test for compound auto fluorescence at 535 nm (green) in HEK293 cells (AID 720680); conditions: green autofluorescence 485/535 nm; series mostly up to 91.3 µM
[2] = qHTS assay to test for compound auto fluorescence at 535 nm (green) in HEK293 cell free culture (AID 720682); conditions: cell-free medium, green autofluorescence 485/535 nm, active compounds read high; series mostly up to 91.3 µM
In short: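 Green-channel intensity (Ex/Em 485/535 nm) was recorded from compound-treated wells containing only DMEM with 10% FBS. Fluorescein provided the equivalency standard.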

[3] = qHTS assay to test for compound auto fluorescence at 590 nm (red) in HEK293 cell free culture (AID 720683); conditions: cell-free medium autofluorescence, Ex540/Em590 red; series mostly up to 91.3 µM
In short: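 Tox21 10K library compounds were pinned into cell-free DMEM with 10% FBS and fluorescence was read at excitation 540 nm. Activity is expressed as Rose Bengal sodium equivalency.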

[4] = qHTS assay to test for compound auto fluorescence at 590 nm (red) in HepG2 cell free culture (AID 720684); conditions: cell-free medium autofluorescence, red 540/590 nm; series mostly up to 91.3 µM
In short: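 Ex 540 / Em 590 nm read of compound in cell-free MEM (10% FBS). Rose Bengal sodium reference.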

[5] = qHTS assay to test for compound auto fluorescence at 460 nm (blue) in HepG2 cell free culture (AID 720685); conditions: Cell-free culture medium, blue autofluorescence 405/460 nm; series mostly up to 91.3 µM
In short: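 Cell-free plates of MEM plus 10% FBS received 23 nL compound or DMSO vehicle; blue-channel (405/460 nm) intensity scored against triamterene as reference fluorophore.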

[6] = qHTS assay to test for compound auto fluorescence at 535 nm (green) in HepG2 cell free culture (AID 720686); conditions: Cell-free medium, green autofluorescence 485/535 nm; series mostly up to 91.3 µM
[7] = target: Glucocorticoid receptor (Homo sapiens) (UniProt P04150); test: qHTS assay to identify small molecule agonists of the glucocorticoid receptor (GR) signaling pathway (AID 720691; active means well fitted activation curve with a large enough effect in the signal ratio in the repeat runs, not every such curve was filed as active; the % refers to the signal ratio); conditions: GR-bla HeLa, beta-lactamase reporter ratio, 18 h; series mostly up to 62.4 µM
In short: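 Measures GR pathway activation through a GRE-beta-lactamase reporter stably integrated in HeLa cells, with 18 h compound treatment at 37 C and fluorescence detection using a FRET substrate.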

[8] = target: Glucocorticoid receptor (Homo sapiens) (UniProt P04150); test: qHTS assay to identify small molecule antagonists of the glucocorticoid receptor (GR) signaling pathway (AID 720692; active means well fitted inhibition curve with a large enough effect in the signal ratio in the repeat runs, not every such curve was filed as active; the % refers to the signal ratio); conditions: GR-bla HeLa, beta-lactamase FRET ratio, dexamethasone-stimulated, 18 h; series mostly up to 58.5 µM
In short: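 Tox21 10K library screened in concentration-response for blockade of dexamethasone (5 nM final)-induced GRE-bla reporter activity in HeLa cells; 18 h treatment, fluorescence read.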

[9] = qHTS assay to test for compound auto fluorescence at 460 nm (blue) in HEK293 cell free culture (AID 720681); conditions: cell-free medium, autofluorescence 405/460 nm (blue); series mostly up to 91.3 µM
In short: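 Test compounds were pinned into cell-free culture medium (DMEM with 10% FBS) and fluorescence was read directly at Ex/Em 405/460 nm. Signals were expressed as fluorescence equivalents of triamterene, with DMSO vehicle as control.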

[10] = qHTS assay to test for compound auto fluorescence at 460 nm (blue) in HepG2 cells (AID 720687); conditions: autofluorescence 405/460 nm, 1 h; series mostly up to 91.3 µM
In short: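 Cells (2,000/well in MEM with 10% FBS) attached overnight at 37 C, then were exposed to compound or DMSO for 1 hr at 37 C, 5% CO2. Fluorescence read at Ex/Em 405/460 nm, expressed as triamterene-equivalent signal.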
On the % scale 0 is the no-effect control and ±100 the full control effect.

Glucocorticoid receptor (Homo sapiens), sequence (P04150 whole entry, looked up): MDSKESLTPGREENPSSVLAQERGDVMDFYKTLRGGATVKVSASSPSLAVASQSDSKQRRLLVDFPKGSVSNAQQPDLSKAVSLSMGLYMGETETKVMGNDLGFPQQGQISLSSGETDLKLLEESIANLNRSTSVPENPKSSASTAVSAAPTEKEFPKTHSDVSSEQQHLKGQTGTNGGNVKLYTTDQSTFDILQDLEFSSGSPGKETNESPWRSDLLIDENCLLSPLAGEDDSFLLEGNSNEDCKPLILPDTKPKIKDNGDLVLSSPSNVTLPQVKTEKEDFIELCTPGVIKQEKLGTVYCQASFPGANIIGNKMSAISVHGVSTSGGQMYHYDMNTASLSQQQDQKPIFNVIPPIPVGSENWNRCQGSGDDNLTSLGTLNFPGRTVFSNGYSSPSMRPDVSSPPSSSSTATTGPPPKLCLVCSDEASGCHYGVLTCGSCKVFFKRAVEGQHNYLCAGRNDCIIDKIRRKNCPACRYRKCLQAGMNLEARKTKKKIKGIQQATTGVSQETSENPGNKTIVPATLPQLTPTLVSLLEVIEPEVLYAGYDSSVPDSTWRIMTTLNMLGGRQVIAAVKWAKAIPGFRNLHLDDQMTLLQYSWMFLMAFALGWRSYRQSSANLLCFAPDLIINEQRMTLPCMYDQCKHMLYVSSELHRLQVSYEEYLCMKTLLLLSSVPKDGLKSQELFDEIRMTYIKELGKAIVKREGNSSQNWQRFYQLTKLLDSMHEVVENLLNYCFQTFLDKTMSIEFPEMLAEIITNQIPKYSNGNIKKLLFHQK

ONc1ccccc1
inactive: outcome [1] | outcome [2] | outcome [3] | outcome [4] | outcome [5] | outcome [6] | Potency [7] | outcome [8]

CC(=O)O[C@@H]1CC2CCC1(C)C2(C)C (stereo partly specified)
inactive: outcome [1] | outcome [2] | outcome [3] | outcome [4] | outcome [5] | outcome [6] | Potency [7] | outcome [8]

Cc1c(Cl)cccc1Cl
inactive: outcome [9] | outcome [2] | outcome [3] | outcome [4] | outcome [5] | outcome [6] | outcome [10] | outcome [8]

CC(C)Cn1cnc2c1c(=O)n(C)c(=O)n2C
inactive: outcome [2] | outcome [3] | outcome [4] | outcome [5] | outcome [6] | outcome [10] | Potency [7]

CC(=O)CC(=O)Nc1ccc(C)cc1C
inactive: outcome [9] | outcome [2] | outcome [3] | outcome [4] | outcome [5] | outcome [6] | outcome [10] | Potency [7] | outcome [8]

CC(C)C1OCCN1CCOC(=O)NCCCCCCNC(=O)OCCN1CCOC1C(C)C (stereo unspecified)
inactive: outcome [9] | outcome [2] | outcome [3] | outcome [4] | outcome [5] | outcome [6] | Potency [7] | outcome [8]

C=Cc1ccc(C(C)(C)C)cc1
inactive: outcome [9] | outcome [2] | outcome [3] | outcome [4] | outcome [5] | outcome [10]

Nc1nc(-c2ccccc2)c(Br)c(=O)[nH]1
inactive: outcome [9] | outcome [2] | outcome [3] | outcome [4] | outcome [5] | outcome [6] | outcome [10] | Potency [7]

CCOCCOCC
inactive: outcome [9] | outcome [2] | outcome [3] | outcome [4] | outcome [5] | outcome [6] | outcome [10] | Potency [7] | outcome [8]

CNCCS(=O)(=O)O
inactive: outcome [9] | outcome [2] | outcome [3] | outcome [4] | outcome [5] | outcome [10] | outcome [8]

O=Cc1cc2ccccc2o1
inactive: outcome [9] | outcome [2] | outcome [3] | outcome [4] | outcome [5] | outcome [8]

O=C[O][Al]([O]C=O)[O]C=O
inactive: outcome [9] | outcome [2] | outcome [3] | outcome [4] | outcome [5] | outcome [6] | outcome [10] | Potency [7] | outcome [8]

CC1(C)[C@H]2CC[C@](C)(C2)[C@H]1O
inactive: outcome [9] | outcome [2] | outcome [3] | outcome [4] | outcome [5] | outcome [6] | outcome [10]

Cc1ccc(N)cc1S(=O)(=O)O
inactive: outcome [9] | outcome [2] | outcome [3] | outcome [4] | outcome [5] | outcome [6] | Potency [7] | outcome [8]

COc1ccc(CCO)cc1
inactive: outcome [9] | outcome [2] | outcome [3] | outcome [4] | outcome [5] | outcome [6] | outcome [10] | Potency [7] | outcome [8]

OC1OCCOC1O (stereo unspecified)
inactive: outcome [9] | outcome [2] | outcome [3] | outcome [4] | outcome [5] | outcome [6] | outcome [10] | Potency [7]

CCCCCc1cccc(=O)o1
inactive: outcome [2] | outcome [3] | outcome [4] | outcome [5] | outcome [6]

COS(=O)(=O)O
inactive: outcome [9] | outcome [2] | outcome [3] | outcome [4] | outcome [5] | outcome [6] | outcome [10]

CC(C)NCC(O)c1ccc2ccccc2c1 (stereo unspecified)
inactive: outcome [9] | outcome [2] | outcome [3] | outcome [4] | outcome [5] | outcome [6] | outcome [10] | Potency [7] | outcome [8]

CC(C)c1ccc(C=O)cc1
inactive: outcome [9] | outcome [2] | outcome [3] | outcome [4] | outcome [5] | outcome [6] | outcome [10] | Potency [7] | outcome [8]

CC(=O)Nc1ccc(OC(=O)c2ccccc2OC(C)=O)cc1
inactive: outcome [9] | outcome [2] | outcome [3] | outcome [4] | outcome [5] | outcome [10] | Potency [7]

CCCCCC(C)O (stereo unspecified)
inactive: outcome [9] | outcome [2] | outcome [3] | outcome [4] | outcome [5] | outcome [6] | outcome [10] | outcome [8]

O=C1CCCCO1
inactive: outcome [9] | outcome [2] | outcome [3] | outcome [4] | outcome [5] | outcome [10] | Potency [7] | outcome [8]

O=C(O)CSCC(=O)NC1CCSC1=O (stereo unspecified)
inactive: outcome [2] | outcome [3] | outcome [4] | outcome [5] | outcome [6]

CC(=O)c1cc(C)oc1C
inactive: outcome [9] | outcome [2] | outcome [3] | outcome [4] | outcome [5] | outcome [6] | outcome [10]

O=C(CCCCC(=O)Nc1c(I)cc(I)c(C(=O)O)c1I)Nc1c(I)cc(I)c(C(=O)O)c1I
inactive: outcome [9] | outcome [2] | outcome [3] | outcome [4] | outcome [5] | outcome [6] | outcome [10] | outcome [8]

C/C(CC(C)C)=N\O
inactive: outcome [9] | outcome [2] | outcome [3] | outcome [4] | outcome [5] | outcome [6] | outcome [8]

Cc1c(C(=O)c2c[nH]n(C)c2=O)ccc(S(C)(=O)=O)c1C1=NOCC1
inactive: outcome [9] | outcome [2] | outcome [3] | outcome [4] | outcome [5] | outcome [6] | Potency [7]

COc1ccc2c(c1)c1c3n2CCN(C)C3=NCC1
inactive: outcome [9] | outcome [2] | outcome [3] | outcome [4] | outcome [5] | outcome [10] | Potency [7]

Cc1ccc2c(c1)C(=O)c1ccccc1C2=O
inactive: outcome [9] | outcome [2] | outcome [3] | outcome [4] | outcome [5] | outcome [10] | Potency [7]

CC12CCC(C1)C(C)(C)C2O (stereo unspecified)
inactive: outcome [9] | outcome [2] | outcome [3] | outcome [4] | outcome [5] | outcome [10]

N[C@@H](CSCCCO)C(=O)O
inactive: outcome [9] | outcome [2] | outcome [3] | outcome [4] | outcome [5] | outcome [6] | outcome [10] | outcome [8]

CCCCCCCCCCCCCCCCCCOCCO
inactive: fluorescence, % of fluorescent control [9] -0.0158% [at 18.6 µM] | activity change [2] -0.0191% [at 18.6 µM] | fluorescence, % of fluorescent control [3] 0.138% [at 18.6 µM] | fluorescence, % of Rose Bengal [4] -0.0112% [at 18.6 µM] | fluorescence, % of fluorescent control [5] 0.0125% [at 18.6 µM] | fluorescence, % of fluorescein control [6] -0.0027% [at 18.6 µM] | fluorescence, % of fluorescent control [10] 0.0321% [at 18.6 µM] | Potency [7]

CC1=C(C(=O)O)N2C(=O)[C@@H](NC(=O)[C@H](N)c3ccccc3)[C@H]2SC1
inactive: outcome [9] | outcome [2] | outcome [3] | outcome [4] | outcome [5] | outcome [6] | Potency [7] | outcome [8]

O=C1OCCO1
inactive: outcome [9] | outcome [2] | outcome [3] | outcome [4] | outcome [5] | Potency [7]

CCCCCCCCCOC(=O)CCCCC(=O)OCCCCCCC
inactive: outcome [9] | outcome [2] | outcome [3] | outcome [4] | outcome [5] | outcome [6] | outcome [10] | Potency [7] | outcome [8]

— PubChem BioAssay (Tox21)
